Screens from PubChem.
A selection: hits, their analogues and other compounds. The true share with any hit is near 9.6%.
DAT uptake mod = modulates human dopamine transporter uptake under cocaine; Q01959; B-score at 10 µM; LLC-PK1 hDAT cells, [14C]-dopamine uptake with cocaine IC80; actives deviate in either direction; 110,000 compounds, 1.3% hits;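 active means Z score or B-score, a plate-position-corrected score, falls beyond the plate's 99.7% confidence bounds, in either direction; inactive means both scores lie inside the 99.7% bounds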;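 further: scored against the spread of the other compound wells on the same plate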
PostGolgi yeast = growth inhibition of a yeast mutant, post-Golgi transport screen; inhibition, % at 10 µM; AID 739; 98,000 compounds, 0.9% hits; post-Golgi transport phenotypic cell assay;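 further: yeast cells grown in 1536-well plates; yeast grown about 18 h at 30C before absorbance read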
Cav3 T inh = inhibitors of human Cav3.2 T-type calcium channel; O95180; AID 449739; B-score at 10 µM; Cav3.2-expressing cells, Fluo-4 calcium fluorescence FDSS; stronger effect = lower value; 100,000 compounds, 4% hits;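 active means single-dose well whose peak fluorescence ratio is a statistical outlier from its plate by either plate-standardised score or position-corrected B-score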
PLAP activator = activators of human placental alkaline phosphatase; P05187; purified PLAP enzyme, luminescent substrate read-out; stronger effect = higher value; activation fold at 20 µM; 96,000 compounds, 1.2% hits; in the data active means activation fold above about 2
PostGolgi ctrl = growth of the yeast control strain, post-Golgi counter-screen | AID 738 | inhibition, % at 10 µM | efflux-deficient yeast background strain, growth absorbance A615, 16 h | 98,000 compounds, 5% hits
* marks the source's active call; other numbers are inactive results. Unless noted, no stated cut-off is given here; in the data, active means inhibition above about 30%; inactive means the rest.

How did CCOc1ccccc1NC1c2ccccc2C(=O)N1c1ccc(C)cn1 (stereo not given) do in these assays?
DAT uptake mod: 0.205; PostGolgi yeast: -13.8; Cav3 T inh: -1.37; PLAP activator: 0.7; PostGolgi ctrl: 32.8*

Results for COC(=O)Cn1nc(-c2ccccc2)c2ccccc21 ?
DAT uptake mod: -0.33; PostGolgi yeast: 7.1; Cav3 T inh: -0.326; PostGolgi ctrl: 31.4*

Results for COc1ccc(/C=N/NC(=O)c2[nH]ncc2Br)c(OC)c1 ?
DAT uptake mod: 0.131; PostGolgi yeast: 7.3; Cav3 T inh: 0.362; PLAP activator: 1.6; PostGolgi ctrl: -1.6

How did Cc1ccccc1-c1nc(CN2CCC(C(=O)NCc3ccco3)CC2)c(C)o1 do in these assays?
DAT uptake mod: -0.848; PostGolgi yeast: -1.4; Cav3 T inh: 0.0202; PLAP activator: 1.3; PostGolgi ctrl: 1.9

How did COc1cc(CNC2CCCC2)cc(Cl)c1OCc1ccccc1Cl do in these assays?
DAT uptake mod: 0.64; PostGolgi yeast: 8.1; Cav3 T inh: -0.192; PLAP activator: 1.3; PostGolgi ctrl: 32.8*

What do the screens show for `Cc1cccc(NC(=S)N2CCC(N(C)CC3CCCO3)CC2)c1C` (stereo not given)?
DAT uptake mod: 0.19; PostGolgi yeast: -16.2; Cav3 T inh: 1.21; PLAP activator: 1; PostGolgi ctrl: 32.2*

How did COc1ccc(CN2CCOCC2)c(C)c1C do in these assays?
DAT uptake mod: 0.412; PostGolgi yeast: -3.0; Cav3 T inh: 0.0466; PLAP activator: 1; PostGolgi ctrl: 3.4

Results for CCOc1nc(-c2ccncc2)nc2ccccc12 ?
DAT uptake mod: 0.187; PostGolgi yeast: 5.0; Cav3 T inh: -0.228; PostGolgi ctrl: 34.5*

Results for COc1ccc(Cn2nnnc2C(c2cc3cccc(C)c3[nH]c2=O)N2CCOCC2)cc1 (stereo not given) ?
DAT uptake mod: 0.576; PostGolgi yeast: 2.1; Cav3 T inh: 2.74; PLAP activator: 1.4; PostGolgi ctrl: 34.1*

Results for Cc1ccc(C2Oc3ccccc3C3=C2C(c2cccs2)n2ncnc2N3)cc1 (stereo not given) ?
DAT uptake mod: 0.17; PostGolgi yeast: 18.4; Cav3 T inh: -4.61*; PLAP activator: 1; PostGolgi ctrl: 39.4*

What do the screens show for `COc1ccc(NC(=O)C2CCCN2S(=O)(=O)c2cccc3cccnc23)c(OC)c1` (stereo not given)?
DAT uptake mod: 0.00949; PostGolgi yeast: 97.2*; Cav3 T inh: 0.715; PLAP activator: 1.4; PostGolgi ctrl: 94.8*

What do the screens show for `CN1CCN(c2nc(-c3cccnc3)nc3ccccc23)CC1`?
DAT uptake mod: 0.61; PostGolgi yeast: 20.3; Cav3 T inh: 0.553; PLAP activator: 1.1; PostGolgi ctrl: 3.6

Results for CC[C@@H](C(=O)n1nc(C)cc1C)[C@H](NS(=O)(=O)c1ccc(C)cc1)c1ccccc1 ?
DAT uptake mod: -0.771; PostGolgi yeast: 0.8; Cav3 T inh: 0.0457; PLAP activator: 0.9; PostGolgi ctrl: 5.0

What do the screens show for `C=CCSC1=C(C#N)C(c2cccc(OC)c2)CC(=O)N1` (stereo not given)?
DAT uptake mod: -1.1; PostGolgi yeast: -0.8; Cav3 T inh: 0.44; PLAP activator: 1.1; PostGolgi ctrl: 8.8

How did O=C(CCCNS(=O)(=O)c1ccccc1)NCc1ccco1 do in these assays?
DAT uptake mod: 0.424; PostGolgi yeast: 22.5; Cav3 T inh: -0.259; PLAP activator: 0.9; PostGolgi ctrl: 13.6

Results for CC(C)CNS(=O)(=O)c1ccc(S(=O)(=O)N2CCN(CCC#N)CC2)cc1 ?
DAT uptake mod: -0.0757; PostGolgi yeast: -0.7; Cav3 T inh: 0.618; PLAP activator: 1; PostGolgi ctrl: 16.7

What do the screens show for `CCOC(=O)c1sc2ncn(/N=C/c3cccnc3)c(=O)c2c1C`?
DAT uptake mod: -0.897; PostGolgi yeast: -1.6; Cav3 T inh: 1.09; PLAP activator: 2.1*; PostGolgi ctrl: -0.8

Results for O=C(CSc1nc(-c2ccccc2)c(-c2ccccc2)[nH]1)NCCN1C(=O)CSC1=O ?
DAT uptake mod: 0.219; PostGolgi yeast: 4.3; Cav3 T inh: 2.12; PLAP activator: 1.5; PostGolgi ctrl: 16.7

Results for CCc1nc(N(CC)CC)c2oc3ccccc3c2n1 ?
DAT uptake mod: -0.174; PostGolgi yeast: -5.5; Cav3 T inh: -2.53; PostGolgi ctrl: 36.4*

Results for N#Cc1nc(Cc2ccccc2)oc1N1CCN(c2ccccc2)CC1 ?
DAT uptake mod: -0.459; PostGolgi yeast: 5.0; Cav3 T inh: -4.79*; PLAP activator: 1; PostGolgi ctrl: 8.6

What do the screens show for `Cc1nc2sc(C(c3ccc(F)cc3)N3CCOCC3)c(O)n2n1` (stereo not given)?
DAT uptake mod: 2.5; PostGolgi yeast: 0.0; Cav3 T inh: 0.366; PLAP activator: 1.2; PostGolgi ctrl: 3.1

What do the screens show for `c1ccc(N(c2ccccc2)c2nc(-n3ccnc3)nc(-n3ccnc3)n2)cc1`?
DAT uptake mod: 1.22; PostGolgi yeast: 100.2*; Cav3 T inh: 2.22; PLAP activator: 0.9; PostGolgi ctrl: 104.0*

Results for Cc1onc(-c2ccccc2Cl)c1C(=O)N(Cc1nc(-c2ccccc2)no1)C1CCCCC1 ?
DAT uptake mod: 0.21; PostGolgi yeast: -2.2; Cav3 T inh: -3.5; PLAP activator: 1.5; PostGolgi ctrl: 8.2

Results for Cc1ccccc1CSc1nnc(-c2ccco2)n1Cc1ccco1 ?
DAT uptake mod: 0.855; PostGolgi yeast: -0.6; Cav3 T inh: -2.68; PLAP activator: 1; PostGolgi ctrl: 39.5*

Results for Cc1ccc(NC(=O)N(Cc2ccco2)C(C)c2ccco2)cc1C (stereo not given) ?
DAT uptake mod: 1.18; PostGolgi yeast: -1.8; Cav3 T inh: -4.65*; PLAP activator: 1.1; PostGolgi ctrl: 11.6

How did O=C(CCc1nc(-c2ccccc2)c(-c2ccccc2)o1)OCc1ccc(Br)cc1 do in these assays?
DAT uptake mod: -0.0557; PostGolgi yeast: -4.9; Cav3 T inh: -3.51; PLAP activator: 1; PostGolgi ctrl: 13.3

How did CC1C(=O)CCN(C(C)(C)C)C1C (stereo not given) do in these assays?
DAT uptake mod: 1.92; PostGolgi yeast: -11.2; Cav3 T inh: 1.5; PLAP activator: 1; PostGolgi ctrl: -1.5

How did COc1ccc(/C=N/NS(=O)(=O)c2ccccc2)cc1OS(=O)(=O)c1ccc(C)cc1 do in these assays?
DAT uptake mod: -0.203; PostGolgi yeast: 0.5; Cav3 T inh: -3.68; PLAP activator: 1.4; PostGolgi ctrl: 13.6

Results for Cc1ccccc1C(=O)Nc1nc2n(n1)C(c1ccccc1)CC(=O)N2 (stereo not given) ?
DAT uptake mod: 0.302; PostGolgi yeast: 4.0; Cav3 T inh: -0.392; PLAP activator: 1.6; PostGolgi ctrl: 3.8

What do the screens show for `Cc1cc(C)n2c(SCC(=O)Nc3ccc(Cl)cn3)nnc2n1`?
DAT uptake mod: 0.018; PostGolgi yeast: -7.2; Cav3 T inh: -0.315; PLAP activator: 1.1; PostGolgi ctrl: -8.6

How did O=C(CCSc1ccc(Cl)c(Cl)c1)NC12CC3CC(CC(C3)C1)C2 do in these assays?
DAT uptake mod: -1.26; PostGolgi yeast: 1.1; Cav3 T inh: -5.92*; PLAP activator: 0.9; PostGolgi ctrl: 39.0*

How did O=C(c1cnccn1)N(c1ccccc1)C1(C(=O)NC2CCCC2)CCCCC1 do in these assays?
PostGolgi yeast: -1.3; PLAP activator: 1.2; PostGolgi ctrl: 12.4
